PubChem BioAssay (EPA / NIEHS)
Records with an inconclusive call do not appear. The source made the active and inactive calls. Rule for the calls: active = hit-call score of the fitted dose curve at least 0.9, where 1 is the maximum; inconclusive = response in the unintended direction; inactive = score below 0.9.

Key:
[1] = TOX21_p53_BLA_p2_viability: Viability Assessment in the Tox21 HCT-116 p53 Agonism Beta-lactamase Assay, Phase 2 (AID 2283591);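 note: compound exposure lasted 16 h at 37 °C; actives lower the ATP signal meaning cytotoxicity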
In short: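 HCT-116 p53-bla cells (4000/well) rested 5 h at 37C, then received compounds in DMSO (217-fold dilution) for 16 h at 37C, 5% CO2. After the CCF4 read, CellTiter-Glo was added; ATP luminescence was read after 30 min at room temperature.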

[2] = TOX21_p53_BLA_p4_viability: Viability Assessment in the Tox21 HCT-116 p53 Agonism Beta-lactamase Assay, Phase 4 (AID 2283597);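 note: hits lower the luminescence signal meaning cytotoxicity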
In short: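 HCT116 p53-bla cells (4000/well) rested 5 h at 37C, then received compounds in DMSO (217-fold dilution) for 16 h at 37C, 5% CO2. CellTiter-Glo was added after the CCF4-AM read, and luminescence was read after 30 min at room temperature.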

[3] = target: Cellular tumor antigen p53 (Homo sapiens) (UniProt P04637); assay: TOX21_p53_BLA_p5_ratio: Tox21 HCT-116 p53 Agonism Beta-lactamase Assay, Ratio, Phase 5 (AID 2283599)
In short: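 HCT-116 cells carrying a p53-inducible beta-lactamase reporter were seeded at 4000 cells/well and dosed after 5 h with compound in DMSO (217-fold dilution). After 16 h at 37C, CCF4-AM substrate was added for 2 h, and the 460/530 nm emission ratio was scored as gain-of-signal versus DMSO.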

[4] = TOX21_p53_BLA_p5_viability: Viability Assessment in the Tox21 HCT-116 p53 Agonism Beta-lactamase Assay, Phase 5 (AID 2283600)
In short: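 Cells were plated at 4000/well, rested 5 h at 37C, then given compounds in DMSO (217-fold dilution) for 16 h at 37C, 5% CO2. Following the CCF4-AM beta-lactamase read, CellTiter-Glo was added and luminescence was read after 30 min at room temperature.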

[5] = target: Cellular tumor antigen p53 (Homo sapiens) (UniProt P04637); assay: TOX21_p53_BLA_p3_ratio: Tox21 HCT-116 p53 Agonism Beta-lactamase Assay, Ratio, Phase 3 (AID 2283596)
In short: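 HCT116 p53-bla cells (4000/well) given compound in DMSO (217-fold dilution) after 5 h, incubated 16 h at 37C. CCF4-AM substrate 2 h at room temperature; 460/530 nm emission ratio, gain fitted against DMSO.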

[6] = target: Cellular tumor antigen p53 (Homo sapiens) (UniProt P04637); assay: TOX21_p53_BLA_p4_ratio: Tox21 HCT-116 p53 Agonism Beta-lactamase Assay, Ratio, Phase 4 (AID 2283601)
In short: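 HCT116 cells carrying an inducible beta-lactamase reporter were plated at 4000 cells/well, rested 5 h, then exposed to compounds in DMSO (217-fold dilution) for 16 h at 37C. CCF4-AM substrate was loaded 2 h at room temperature; 460/530 nm emission ratio scored gain-of-signal versus DMSO.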

[7] = target: Estrogen receptor (Homo sapiens) (UniProt P03372); assay: CCTE_Deisenroth_AIME_96WELL_LUC_Active: CCTE's 96-well Estrogen Receptor Transactivation Assay with AIME metabolic competence (ERTA luciferase; metabolism positive), Deisenroth Lab (AID 2284023)
In short: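 Chemicals pre-incubated 2 h with alginate-immobilized phenobarbital/beta-naphthoflavone-induced male Sprague Dawley rat liver S9, then medium transferred to VM7Luc4E2 cells for 24 h luciferase read-out. 10-point series 0.002 - 200 uM; fitted relative to 17beta-estradiol.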

[8] = target: Estrogen receptor (Homo sapiens) (UniProt P03372); assay: CCTE_Deisenroth_AIME_96WELL_LUC_Inactive: CCTE's 96-well Estrogen Receptor Transactivation Assay without AIME metabolic competence (ERTA luciferase; metabolism negative), Deisenroth Lab (AID 2284025)
In short: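 VM7Luc4E2 breast cells, luciferase read 24 h after dosing with medium pre-incubated 2 h on alginate-water lids (metabolism negative). 10-point series 0.002–200 uM, single technical replicate, n≥4; fit relative to 17beta-estradiol.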

[9] = CCTE_Deisenroth_AIME_96WELL_CTox_Active: Cytotoxicity Assessment (CTOX) in CCTE's 96-well Estrogen Receptor Transactivation Assay with AIME metabolic competence (metabolism positive), Deisenroth Lab (AID 2284028)
In short: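 Chemicals (0.002–200 uM) were first incubated 2 h with alginate-immobilized phenobarbital/beta-naphthoflavone-induced male rat liver S9; conditioned medium then went onto VM7Luc4E2 cells for 24 h, with viability read by protease-substrate fluorescence, fitted bidirectionally.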

[10] = CCTE_Deisenroth_AIME_96WELL_CTox_Inactive: Cytotoxicity Assessment (CTOX) in CCTE's 96-well Estrogen Receptor Transactivation Assay without AIME metabolic competence (metabolism negative), Deisenroth Lab (AID 2284029)
In short: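 Chemicals (10-point series, 0.002-200 uM) were incubated 2 h with alginate-water microspheres lacking S9. The conditioned medium was then transferred onto VM7Luc4E2 cells for 24 h. Viability was measured by protease-substrate cleavage to a fluorescent probe, with loss of signal fitted bidirectionally; n≥4 experimental replicates.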

[11] = target: Thyroid hormone receptor alpha (Rattus norvegicus) + Thyroid hormone receptor beta (Rattus norvegicus) (UniProt P18113+P63059); assay: TOX21_TR_LUC_GH3_Antagonist_Followup: Tox21 GH3 Thyroid Hormone Receptor Antagonism Luciferase Follow-Up Assay (AID 2283942)
In short: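 Rat pituitary GH3 cells with a TRα/TRβ-driven luciferase reporter, 5 h attachment, then 15 concentrations (92 uM to 5nM final) plus 1.0 nM T3 agonist, 24 h at 37C/5% CO2. ONE-Glo luminescence; signal change fitted against DMSO baseline.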

THRB (gene 7068) [12] = target: THRB (gene 7068) (UniProt P10828); assay: TOX21_TRB_BLA_Antagonist_Followup_ratio: Tox21 Thyroid Hormone Receptor beta Antagonism Beta-lactamase (BLA) Follow-Up Assay, Ratio (AID 2283958)
In short: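 In this antagonist-mode follow-up, a stably integrated GAL4-TRβ LBD fusion drives a UAS-beta-lactamase reporter in HEK293T cells. Loss of ratio signal relative to DMSO after 18 h treatment indicates activity; parallel CellTiter-Glo flags cytotoxicity.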

THRB (gene 7068) [13] = target: THRB (gene 7068) (UniProt P10828); assay: TOX21_TRB_COA_Antagonist_Followup_ratio: Tox21 Thyroid Hormone Receptor beta Antagonism through Coactivator Recruitment Follow-Up Assay, Ratio (AID 2283967)
In short: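 Cell-free TR-FRET coactivator recruitment with GST-tagged TRβ LBD (5.0 nM) and fluorescein-labeled SRC-2 peptide (200 nM) detected by terbium anti-GST antibody (2 nM). The 520:495 nm emission ratio was normalized to DMSO (0%) and T3 (100%).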

[14] = TOX21_TR_RXR_BLA_Antagonist_Followup_viability: Viability Assessment in the Tox21 Thyroid Hormone Receptor beta Retinoid X Receptor alpha (RXRa) Antagonism Beta-lactamase (BLA) Follow-Up Assay (AID 2283979)
In short: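 RXRa-UAS-bla HEK293T cells seeded 2,500/well in phenol red-free DMEM with 2% charcoal-stripped FBS, attached 5 h, then exposed to compounds at 11 concentrations in triplicate for 16 h at 37C/5% CO2. Viability read by CellTiter-Glo ATP luminescence; bidirectional fit versus DMSO.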

Measured: AC50

Sequence of Cellular tumor antigen p53 (Homo sapiens) (P04637 whole entry, looked up): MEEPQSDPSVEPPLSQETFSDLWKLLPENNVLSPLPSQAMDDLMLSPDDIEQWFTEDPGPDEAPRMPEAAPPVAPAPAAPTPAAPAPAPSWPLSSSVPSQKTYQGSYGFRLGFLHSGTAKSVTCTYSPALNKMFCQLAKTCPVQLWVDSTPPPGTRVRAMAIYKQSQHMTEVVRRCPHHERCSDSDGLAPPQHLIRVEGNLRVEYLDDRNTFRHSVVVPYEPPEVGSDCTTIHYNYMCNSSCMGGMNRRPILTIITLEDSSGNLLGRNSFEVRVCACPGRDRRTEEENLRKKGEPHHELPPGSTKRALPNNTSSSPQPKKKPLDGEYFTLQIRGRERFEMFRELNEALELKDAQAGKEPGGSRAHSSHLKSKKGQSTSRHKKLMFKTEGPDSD
Sequence of Estrogen receptor (Homo sapiens) (P03372 whole entry, looked up): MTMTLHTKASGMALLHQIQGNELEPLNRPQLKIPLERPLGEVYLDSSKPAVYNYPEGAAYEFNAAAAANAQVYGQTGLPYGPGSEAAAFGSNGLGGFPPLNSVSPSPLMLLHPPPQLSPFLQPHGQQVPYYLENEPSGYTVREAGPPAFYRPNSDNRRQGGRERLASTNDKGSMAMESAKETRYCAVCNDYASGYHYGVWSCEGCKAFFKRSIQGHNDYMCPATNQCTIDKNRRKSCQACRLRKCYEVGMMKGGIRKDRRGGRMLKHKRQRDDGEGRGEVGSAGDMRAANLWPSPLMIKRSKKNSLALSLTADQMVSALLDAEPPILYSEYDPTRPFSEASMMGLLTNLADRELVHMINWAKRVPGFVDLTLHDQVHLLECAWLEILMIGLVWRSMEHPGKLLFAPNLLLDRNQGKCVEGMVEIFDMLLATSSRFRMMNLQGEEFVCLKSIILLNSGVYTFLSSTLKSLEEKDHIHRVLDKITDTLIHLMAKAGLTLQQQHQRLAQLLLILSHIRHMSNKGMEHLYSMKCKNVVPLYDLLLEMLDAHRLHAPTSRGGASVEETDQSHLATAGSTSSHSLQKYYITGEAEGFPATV
Sequence of THRB (gene 7068) (P10828 whole entry, looked up, the tested form may be a part): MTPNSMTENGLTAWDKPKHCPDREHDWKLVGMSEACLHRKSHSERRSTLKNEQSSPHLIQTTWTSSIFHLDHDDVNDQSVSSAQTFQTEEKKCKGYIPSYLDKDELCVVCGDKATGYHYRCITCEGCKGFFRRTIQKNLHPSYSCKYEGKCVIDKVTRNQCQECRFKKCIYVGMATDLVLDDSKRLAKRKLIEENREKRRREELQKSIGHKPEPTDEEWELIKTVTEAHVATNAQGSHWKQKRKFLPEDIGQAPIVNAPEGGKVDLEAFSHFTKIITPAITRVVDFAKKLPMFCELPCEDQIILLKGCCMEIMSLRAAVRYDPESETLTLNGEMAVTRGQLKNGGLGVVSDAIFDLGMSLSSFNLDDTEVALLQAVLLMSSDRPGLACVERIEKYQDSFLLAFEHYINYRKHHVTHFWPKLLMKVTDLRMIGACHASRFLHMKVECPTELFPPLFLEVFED

CC(=O)Nc1ccc(C)c(Cl)c1
inactive: [1] | [2] | [3] | [4]

O=CNNC=O
inactive: [1] | [5] | [3] | [6]

C(=C\c1ccccc1)/c1ccccc1
inactive: [1] | [5] | [4] | [9] | [10]
active: [7] 18 µM | [8] 44.6 µM

CC(=O)C1CCCCC1=O (stereo unspecified)
inactive: [1] | [5] | [4]

O=[N+]([O-])c1ccc2[nH]ncc2c1
inactive: [1] | [2] | [3] | [4] | [6]

CC(=O)Nc1c(I)cc(I)c(C(=O)O)c1I
inactive: [1] | [5] | [3] | [6]

CC(=O)[C@@]1(O)CC[C@H]2[C@@H]3C[C@H](C)C4=CC(=O)CC[C@]4(C)[C@H]3CC[C@@]21C
inactive: [1] | [2] | [3]

O=C(CCC1CCN(Cc2ccccc2)CC1)c1ccc2c(c1)NCCCC2
inactive: [1] | [2] | [3] | [4] | [6]

CCN(CC)CCc1nc(-c2ccccc2)no1
inactive: [1] | [5] | [3] | [6]

CC(C)CC=O
inactive: [1] | [2] | [3]

O=C(Cl)c1ccccc1[N+](=O)[O-]
inactive: [1] | [5] | [4]

Cc1ccccc1C(N)=O
inactive: [1] | [5] | [4] | [6]

Cc1cscn1
inactive: [1] | [2]

CCC(C(=O)OCCOCCN(CC)CC)c1ccccc1 (stereo unspecified)
inactive: [1] | [5] | [3] | [6]

COc1ccc2c(c1)c(CC(=O)OCC(=O)O)c(C)n2C(=O)c1ccc(Cl)cc1
inactive: [1] | [2]

CN1CCCC(n2nc(Cc3ccc(Cl)cc3)c3ccccc3c2=O)CC1 (stereo unspecified)
inactive: [1] | [2]

COc1cc2nc(N3CCN(C(=O)C4CCCO4)CC3)nc(N)c2cc1OC (stereo unspecified)
inactive: [1] | [2] | [3] | [4] | [6]

Cc1c(N)cccc1[N+](=O)[O-]
inactive: [1] | [2] | [3] | [4]

O=[N+]([O-])c1cccc(S(=O)(=O)NCCNS(=O)(=O)c2cccc([N+](=O)[O-])c2)c1
inactive: [1] | [5] | [4] | [6]

CCC1=C(C)CN(C(=O)NCCc2ccc(S(=O)(=O)NC(=O)NC3CCC(C)CC3)cc2)C1=O (stereo unspecified)
inactive: [1] | [2] | [3]

Cc1onc(-c2ccccc2)c1C(=O)N[C@@H]1C(=O)N2[C@@H]1SC(C)(C)[C@@H]2C(=O)O
inactive: [1] | [2] | [6]

CN1C(CCl)Nc2cc(Cl)c(S(N)(=O)=O)cc2S1(=O)=O (stereo unspecified)
inactive: [1] | [2] | [3] | [6]

CC(C)(C)C(=O)Oc1ccc(S(=O)(=O)Nc2ccccc2C(=O)NCC(=O)O)cc1
inactive: [1] | [2] | [4] | [6]

CNCCCN1c2ccccc2CCc2ccccc21
inactive: [1] | [2] | [4] | [6]

O=C(O)c1cc2ccccc2c(Cc2c(O)c(C(=O)O)cc3ccccc23)c1O
inactive: [1] | [2] | [3] | [4] | [6]

OC1OC[C@@H](O)[C@H](O)[C@@H]1O (stereo partly specified)
inactive: [1] | [2] | [6]

CCC(C)(C)C
inactive: [1] | [2] | [6]

CC(C)=CCC/C(C)=C/CC/C(C)=C/CCC(=O)OC/C=C(\C)CCC=C(C)C
inactive: [1] | [2] | [6]

CNS(=O)(=O)CCc1ccc2[nH]cc(C3CCN(C)CC3)c2c1
inactive: [1] | [2] | [4] | [6]

CCCNCC(O)COc1ccccc1C(=O)CCc1ccccc1 (stereo unspecified)
inactive: [1] | [2] | [4]

CC(=O)N(CC(C)C(=O)O)c1c(I)cc(I)c(N)c1I (stereo unspecified)
inactive: [1] | [2] | [3] | [6]

Cn1ccc2cc3c(cc21)CCN3C(=O)Nc1cccnc1
inactive: [1] | [2] | [3] | [6]

O=c1[nH]cnc2ccccc12
inactive: [1] | [2] | [3] | [4] | [6]

O=C(CCCCCCCCC#CI)Oc1ccccc1
inactive: [1] | [2] | [6] | [11] | THRB (gene 7068) [12] | THRB (gene 7068) [13] | [14]
